Holding throughout (settings): mRNA level, 48 h; actives raise or lower the signal
Read-out in experiment [1]: Bcl-2 (BAX) gene, BAX (gene 581)
Briefly: LTEA_HepaRG_BAX: Life Technologies and Expression Analysis (LTEA) Assay for Bcl-2 (BAX) gene using HepaRG (AID 2283470). The method, boiled down: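 Differentiated HepaRG cells exposed 48 h in serum-free induction medium, eight half-log concentrations from 100 uM, in duplicate, 0.5% DMSO vehicle. BAX mRNA by TaqMan qRT-PCR, normalised to ACTB, GAPDH and POLR2A.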

Read-out in experiment [2]: adenosine kinase (ADK) gene, ADK (gene 132)
Briefly: LTEA_HepaRG_ADK: Life Technologies and Expression Analysis (LTEA) Assay for adenosine kinase (ADK) gene using HepaRG (AID 2283471). The method, boiled down: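 ADK expression quantified by qRT-PCR, normalised to three housekeeping genes, after 48 h exposure of HepaRG cells to eight concentrations (top 100 uM, half-log steps, duplicate, 0.5% DMSO). Up- or down-regulation fitted relative to vehicle.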

Read-out in experiment [3]: Alpha-fetoprotein (AFP) gene, AFP (gene 174)
Briefly: LTEA_HepaRG_AFP: Life Technologies and Expression Analysis (LTEA) Assay for Alpha-fetoprotein (AFP) gene using HepaRG (AID 2283472). The method, boiled down:
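Differentiated human HepaRG cells exposed 48 h in serum-free induction medium, 8-point half-log series from 100 uM in 0.5% DMSO, duplicate. AFP mRNA by qRT-PCR, normalized to ACTB, GAPDH, POLR2A; bidirectional fit vs DMSO.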

Read-out in the next experiment: BCL2L11 (gene 10018)
In words: LTEA_HepaRG_BCL2L11: Life Technologies and Expression Analysis (LTEA) Assay for Bcl-2 (BCL2L11) gene using HepaRG (AID 2283473). The method, boiled down:
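Differentiated human HepaRG cells were exposed 48 h in serum-free induction medium to eight half-log concentrations up to 100 uM in 0.5% DMSO, in duplicate. BCL2L11 mRNA was quantified by TaqMan qRT-PCR, normalized to ACTB, GAPDH and POLR2A; induction or repression fitted versus DMSO.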

Read-out in experiment [4]: Apolipoprotein A-V (APOA5) gene, APOA5 (gene 116519)
In words: LTEA_HepaRG_APOA5: Life Technologies and Expression Analysis (LTEA) Assay for Apolipoprotein A-V (APOA5) gene using HepaRG (AID 2283474). In a few lines:
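Differentiated HepaRG cells in serum-free induction medium, exposed 48 h in duplicate to eight half-log concentrations topping at 100 uM (0.5% DMSO). APOA5 mRNA by Fluidigm TaqMan qRT-PCR, normalized to ACTB, GAPDH and POLR2A; bidirectional fit versus DMSO.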

Read-out in experiment [5]: Apoptosis regulator Bcl-2 (Homo sapiens) (UniProt P10415)
Briefly: LTEA_HepaRG_BCL2: Life Technologies and Expression Analysis (LTEA) Assay for Bcl-2 gene using HepaRG (AID 2283475). In a few lines:
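Differentiated human HepaRG cells in serum-free induction medium exposed 48 h, in duplicate, to 8-point half-log series from 100 uM in 0.5% DMSO. BCL2 mRNA by qRT-PCR (TaqMan/Fluidigm), normalized to ACTB, GAPDH, POLR2A; bidirectional fit against DMSO.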

Read-out in experiment [6]: Bcl-2 (BID) gene, BID (gene 637)
In words: LTEA_HepaRG_BID: Life Technologies and Expression Analysis (LTEA) Assay for Bcl-2 (BID) gene using HepaRG (AID 2283476). The method, boiled down: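 Gene expression by qRT-PCR in HepaRG cells after 48 h exposure, duplicate wells, eight half-log concentrations topping at 100 uM in 0.5% DMSO. Normalized to ACTB, GAPDH, POLR2A; bidirectional fitting relative to DMSO.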

Read-out in the next experiment: Caspase-3 (Homo sapiens) (UniProt P42574)
Briefly: LTEA_HepaRG_CASP3: Life Technologies and Expression Analysis (LTEA) Assay for cysteine-aspartic acid protease (CASP3) using HepaRG (AID 2283477). The method, boiled down:
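Differentiated HepaRG cells, plated 48 h, were treated in duplicate in serum-free induction medium for 48 h with eight half-log concentrations up to 100 uM in 0.5% DMSO. CASP3 mRNA measured by qRT-PCR, normalized to ACTB, GAPDH, POLR2A.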

Read-out in experiment [7]: Cytochrome P450 (CYP24A1), CYP24A1 (gene 1591)
Briefly: LTEA_HepaRG_CYP24A1: Life Technologies and Expression Analysis (LTEA) Assay for Cytochrome P450 (CYP24A1) using HepaRG (AID 2283478). The method, boiled down: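 HepaRG cells plated 48 h, then exposed in duplicate in serum-free induction medium for 48 h to 8-point half-log series from 100 uM in 0.5% DMSO. CYP24A1 mRNA by Fluidigm qRT-PCR, normalized to ACTB, GAPDH, POLR2A; bidirectional fit versus DMSO.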

Read-out in experiment [8]: cysteine-aspartic acid protease (CASP8), CASP8 (gene 841)
In words: LTEA_HepaRG_CASP8: Life Technologies and Expression Analysis (LTEA) Assay for cysteine-aspartic acid protease (CASP8) using HepaRG (AID 2283480). In a few lines: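 Differentiated HepaRG cells in serum-free induction medium, 48 h exposure, eight-point half-log series from 100 uM in 0.5% DMSO, duplicates. CASP8 mRNA by qRT-PCR, normalized to ACTB, GAPDH, POLR2A; bidirectional fit versus DMSO.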

Read-out in experiment [9]: Cytochrome P450 (CYP2B6), CYP2B6 (gene 1555)
Briefly: LTEA_HepaRG_CYP2B6: Life Technologies and Expression Analysis (LTEA) Assay for Cytochrome P450 (CYP2B6) using HepaRG (AID 2283481). The method, boiled down: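 Differentiated human HepaRG cells in serum-free induction medium, dosed in duplicate for 48 h over 8 half-log concentrations topping at 100 uM (0.5% DMSO). CYP2B6 mRNA measured by TaqMan qRT-PCR, normalized to ACTB, GAPDH, POLR2A; bidirectional fit versus DMSO.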

Read-out in experiment [10]: Cytochrome P450 2C19 (Homo sapiens) (UniProt P33261)
In words: LTEA_HepaRG_CYP2C19: Life Technologies and Expression Analysis (LTEA) Assay for CYP2C19 using HepaRG (AID 2283482). In a few lines:
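Differentiated HepaRG cells in serum-free induction medium exposed 48 h in duplicate, 8 concentrations from 100 uM by half-log steps in 0.5% DMSO. CYP2C19 mRNA measured by TaqMan qRT-PCR, normalized to ACTB, GAPDH, POLR2A. Bidirectional fit versus DMSO.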

Read-out in another experiment: CYP2C9 (gene 1559)
In words: LTEA_HepaRG_CYP2C9: Life Technologies and Expression Analysis (LTEA) Assay for CYP2C9 using HepaRG (AID 2283484). In a few lines:
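Differentiated human HepaRG cells in serum-free induction medium were exposed 48 h to chemicals in 8-point half-log series from 100 uM (0.5% DMSO), in duplicate. CYP2C9 mRNA was measured by qRT-PCR, normalized to ACTB/GAPDH/POLR2A, with bidirectional fitting versus DMSO.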

Read-out in another experiment: CYP2E1 (gene 1571)
Briefly: LTEA_HepaRG_CYP2E1: Life Technologies and Expression Analysis (LTEA) Assay for CYP2E1 using HepaRG (AID 2283485). In a few lines:
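HepaRG cells, plated 48 h, then exposed 48 h in serum-free induction medium to eight half-log concentrations from 100 uM in 0.5% DMSO, duplicate. CYP2E1 mRNA by qRT-PCR, normalized to ACTB/GAPDH/POLR2A; bidirectional fit versus DMSO.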

Read-out in experiment [11]: Cytochrome P450 3A4 (Homo sapiens) (UniProt P08684)
In words: LTEA_HepaRG_CYP3A4: Life Technologies and Expression Analysis (LTEA) Assay for CYP3A4 using HepaRG (AID 2283487). In a few lines:
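Differentiated HepaRG cells, plated 48 h, then dosed 48 h in serum-free induction medium with 0.5% DMSO, 8 half-log concentrations up to 100 uM, duplicate. CYP3A4 mRNA by qRT-PCR, normalized to ACTB/GAPDH/POLR2A; bidirectional fit versus DMSO.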

Read-out in experiment [12]: DNA damage-inducible transcript 3 (DDIT3), DDIT3 (gene 1649)
Briefly: LTEA_HepaRG_DDIT3: Life Technologies and Expression Analysis (LTEA) Assay for DNA damage-inducible transcript 3 (DDIT3) using HepaRG (AID 2283488). In a few lines: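 HepaRG cells, 48 h after plating, exposed 48 h in serum-free induction medium to 8 half-log concentrations up to 100 uM in 0.5% DMSO, in duplicate. DDIT3 mRNA measured by TaqMan qRT-PCR, normalized to ACTB, GAPDH and POLR2A. Fitted bidirectionally against DMSO.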

Read-out in the next experiment: CYP2C8 (gene 1558)
Briefly: LTEA_HepaRG_CYP2C8: Life Technologies and Expression Analysis (LTEA) Assay for CYP2C8 using HepaRG (AID 2283483). The method, boiled down:
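Differentiated HepaRG cells in serum-free induction medium exposed 48 h in duplicate to 8 half-log concentrations from 100 uM in 0.5% DMSO. CYP2C8 mRNA by qRT-PCR normalized to ACTB, GAPDH, POLR2A; bidirectional fit versus DMSO.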

Read-out in experiment [13]: Pro-epidermal growth factor (Homo sapiens) (UniProt P01133)
Briefly: LTEA_HepaRG_EGF: Life Technologies and Expression Analysis (LTEA) Assay for Epidermal growth factor (EGF) using HepaRG (AID 2283489). The method, boiled down: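 HepaRG cells (~100,000/well, 48 h pre-culture) exposed in duplicate for 48 h in serum-free induction medium to 8 half-log concentrations up to 100 uM in 0.5% DMSO. EGF mRNA by qRT-PCR, normalized to ACTB/GAPDH/POLR2A; bidirectional fit versus DMSO.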

Read-out in the next experiment: CYP4A11 (gene 1579)
Briefly: LTEA_HepaRG_CYP4A11: Life Technologies and Expression Analysis (LTEA) Assay for CYP4A11 using HepaRG (AID 2283486). The method, boiled down:
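Differentiated HepaRG cells, 48 h after plating, exposed in duplicate for 48 h to 8 half-log concentrations up to 100 uM in 0.5% DMSO in serum-free induction medium. CYP4A11 mRNA measured by TaqMan qRT-PCR, normalized to ACTB, GAPDH and POLR2A.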

The structures appear in SMILES notation. Activity calls are given as the source filed them. How the source made its calls: active means hit-call score of the fitted dose curve at least 0.9, where 1 is the maximum; inactive means score below 0.9.

One may read the AC50 as the midpoint of the concentration-response curve, whichever way the signal moves.

Sequence of Apoptosis regulator Bcl-2 (Homo sapiens) (P10415 whole entry, looked up): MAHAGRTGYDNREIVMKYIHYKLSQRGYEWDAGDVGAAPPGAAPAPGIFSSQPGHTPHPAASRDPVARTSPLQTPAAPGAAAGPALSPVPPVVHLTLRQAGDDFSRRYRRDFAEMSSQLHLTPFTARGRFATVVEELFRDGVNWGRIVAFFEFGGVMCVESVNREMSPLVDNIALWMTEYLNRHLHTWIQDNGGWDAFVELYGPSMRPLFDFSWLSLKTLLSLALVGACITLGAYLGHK
Sequence of Cytochrome P450 2C19 (Homo sapiens) (P33261 whole entry, looked up): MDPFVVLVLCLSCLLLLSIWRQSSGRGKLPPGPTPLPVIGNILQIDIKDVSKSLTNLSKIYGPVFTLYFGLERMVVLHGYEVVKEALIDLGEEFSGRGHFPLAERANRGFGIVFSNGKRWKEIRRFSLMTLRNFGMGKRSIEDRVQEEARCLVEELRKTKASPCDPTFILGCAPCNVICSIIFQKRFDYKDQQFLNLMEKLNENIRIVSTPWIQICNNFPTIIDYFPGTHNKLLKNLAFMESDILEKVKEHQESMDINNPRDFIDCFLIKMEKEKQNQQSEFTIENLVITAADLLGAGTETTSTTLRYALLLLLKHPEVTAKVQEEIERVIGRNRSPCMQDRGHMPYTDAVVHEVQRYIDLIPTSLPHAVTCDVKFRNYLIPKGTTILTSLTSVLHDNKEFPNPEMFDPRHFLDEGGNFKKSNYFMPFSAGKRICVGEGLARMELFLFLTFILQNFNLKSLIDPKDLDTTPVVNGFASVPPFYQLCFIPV
Sequence of Caspase-3 (Homo sapiens) (P42574 whole entry, looked up): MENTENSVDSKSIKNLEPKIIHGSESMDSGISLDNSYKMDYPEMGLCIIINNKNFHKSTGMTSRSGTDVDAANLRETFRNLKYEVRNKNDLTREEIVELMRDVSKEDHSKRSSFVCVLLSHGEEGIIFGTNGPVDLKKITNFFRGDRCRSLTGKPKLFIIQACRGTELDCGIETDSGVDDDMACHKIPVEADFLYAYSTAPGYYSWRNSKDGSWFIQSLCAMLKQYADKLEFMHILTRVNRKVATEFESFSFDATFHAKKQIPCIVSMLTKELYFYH
Sequence of Cytochrome P450 3A4 (Homo sapiens) (P08684 whole entry, looked up): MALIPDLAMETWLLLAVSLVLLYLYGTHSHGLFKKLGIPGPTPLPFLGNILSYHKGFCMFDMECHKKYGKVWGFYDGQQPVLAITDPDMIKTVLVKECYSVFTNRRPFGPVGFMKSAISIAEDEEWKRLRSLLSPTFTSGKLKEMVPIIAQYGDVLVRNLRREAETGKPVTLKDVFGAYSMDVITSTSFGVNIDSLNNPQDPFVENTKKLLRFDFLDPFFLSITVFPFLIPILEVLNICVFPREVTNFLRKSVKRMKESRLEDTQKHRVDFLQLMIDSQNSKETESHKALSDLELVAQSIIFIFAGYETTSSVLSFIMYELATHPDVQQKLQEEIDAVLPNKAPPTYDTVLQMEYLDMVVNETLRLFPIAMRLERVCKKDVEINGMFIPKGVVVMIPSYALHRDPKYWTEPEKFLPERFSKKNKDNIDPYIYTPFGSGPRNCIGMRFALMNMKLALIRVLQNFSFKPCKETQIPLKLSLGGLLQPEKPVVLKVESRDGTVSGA

As to `O=c1n(Cl)c(=O)n(Cl)c(=O)n1Cl`, the outcome (in experiment [1]; in experiment [2]; in [3]; with BCL2L11 (gene 10018); in [4]; in experiment [5]) was inactive. Besides, the call (in [6]; with Caspase-3 (Homo sapiens); in experiment [7]; in experiment [8]; in [9]; in experiment [10]) was inactive. Further, the compound was classed as inactive (with CYP2C9 (gene 1559); with CYP2E1 (gene 1571); in experiment [11]; in [12]).
Regarding `O=C(O)c1c(Cl)ccc2cc(Cl)cnc12`, the compound was called inactive (in [1]; in experiment [2]; in experiment [3]; with BCL2L11 (gene 10018); in experiment [4]; in experiment [5]). Moreover, the compound was called inactive (in [6]; with Caspase-3 (Homo sapiens); in experiment [7]; in experiment [8]; in experiment [9]; in experiment [10]). For the same compound, the compound was classed as inactive (with CYP2C8 (gene 1558); with CYP2C9 (gene 1559); with CYP2E1 (gene 1571); in experiment [11]; in experiment [12]; in [13]).
With `Nc1cnn(-c2ccccc2)c(=O)c1Cl`, the call (in experiment [1]; in experiment [2]; in experiment [3]; with BCL2L11 (gene 10018); in experiment [4]; in [5]) was inactive. Moreover, the compound was called inactive (in experiment [6]; in the experiment with Caspase-3 (Homo sapiens); in [7]; in [8]; in [10]; with CYP2C8 (gene 1558)). Besides, the compound was classed as inactive (in the experiment with CYP2C9 (gene 1559); in the experiment with CYP4A11 (gene 1579); in experiment [12]; in [13]). The figures for the AC50 (in experiment [9]; with CYP2E1 (gene 1571); in [11]) were 17.1 µM (active), 9.92 µM (active) and 17.6 µM (active), respectively.
On to `Cn1c(-c2ccccc2)cc(-c2ccccc2)[n+]1C`, for which the outcome (in [1]; with BCL2L11 (gene 10018); in experiment [7]) was inactive. The AC50 was 82.1 µM (active) in experiment [2]; 39.5 µM (active) in [3]; 63.8 µM (active) in experiment [4]; 13.3 µM (active) in experiment [5]; 80 µM (active) in [6]; 50 µM (active) with Caspase-3 (Homo sapiens). Besides, the AC50 is 89.2 µM (active) in [8]; 11.3 µM (active) in experiment [9]; 50 µM (active) in [10]; 19.5 µM (active) with CYP2C9 (gene 1559); 24.5 µM (active) with CYP2E1 (gene 1571); 20.3 µM (active) with CYP4A11 (gene 1579). For the same compound, the results for the AC50 in [11], in experiment [12] and in experiment [13] were 50 µM (active), 13.5 µM (active) and 81.3 µM (active), respectively.
Take `COc1cc(Cl)c(OC)cc1Cl`: the compound was classed as inactive (in experiment [1]; in [2]; in experiment [3]; in the experiment with BCL2L11 (gene 10018); in [4]; in experiment [5]). The call (in [6]; with Caspase-3 (Homo sapiens); in experiment [8]; with CYP2C9 (gene 1559); with CYP2E1 (gene 1571); in experiment [11]) was inactive. Also, the compound was classed as inactive in [12] and in experiment [13]. The AC50 in [9] is 1.23 µM (active).

(Values after PubChem BioAssay (EPA / NIEHS).)
